C diff growth: blocks growth of Clostridium difficile | Clostridium difficile clinical isolate growth, OD600, 24 h; hits give low values | hit rate 0.25% among 86,000 | growth activity, negative = inhibition, % at 16 µg/mL (by protocol) | AID 1259249;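 active means mean growth activity at or below -80% and every replicate also at or below -80%; inconclusive means mean at or below -80% but some replicate above -80%; inactive means mean growth activity above -80%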;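 further: 0% = DMSO wells and -100% = levofloxacin 16 µg/mL wells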
T cruzi growth-1: blocks T. cruzi growth in NIH3T3 culture. T. cruzi beta-gal in NIH3T3, GalScreen luminescence, 90 h. inhibition, % at 8.34 µM. hit rate 5.9% among 77,000. AID 624255;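 active means mean inhibition above about 93%, with at least 55% of replicates each passing it, limit read from the data, passing the limit was not always enough; inconclusive means only one of those two conditions holds; inactive means neither condition holds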
Pf Dd2 growth: blocks growth of Plasmodium falciparum Dd2 parasites. activity change, % at 10 µM. hit rate 2.3% among 94,000. P. falciparum Dd2 growth, SYBR Green, 72 h; hits give low values. AID 1159554; in the data active means activity change below about -80%; inconclusive means no clear call, values can overlap the other calls
T cruzi growth-2: inhibitors of T. cruzi proliferation; hit rate 72% among 5,600; T. cruzi beta-gal in NIH3T3, GalScreen luminescence, 90 h; shares compounds with T cruzi growth-1; inhibition, % at 8.35 µM;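 active means mean replicate inhibition above about 95% and at least 55% of replicates individually reaching it, limit read from the data; inconclusive means only one of the two criteria is met; inactive means neither criterion is met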
T cruzi growth-3: blocks T. cruzi growth in NIH3T3 host cells. T. cruzi beta-gal in NIH3T3, GalScreen luminescence, 90 h. shares compounds with T cruzi growth-1. inhibition, % at 2.09 µM. hit rate 21% among 5,600;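 active means mean inhibition above about 95%, with at least 55% of replicates also reaching it, limit read from the data; inconclusive means meets just one of the two conditions; inactive means meets neither condition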;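 further: plate controls were neutral control median for no effect and positive control median for full effect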
NIH3T3 tox: NIH/3T3 (mouse) viability loss; shares compounds with T cruzi growth-1; NIH/3T3 viability, CellTiter-Glo ATP luminescence, 90 h; cytotoxicity (signal decrease), % at 8.35 µM; hit rate 14% among 5,600;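 active means mean signal decrease across replicates above about 35% based on untreated-well scatter, with enough replicates individually passing, limit read from the data; inconclusive means no rule stated though some were filed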;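 further: 0% = median of neutral control wells and 100% = median of positive control wells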
NIH3T3 tox 2: kills mouse NIH/3T3 fibroblasts; shares compounds with T cruzi growth-1; NIH/3T3 viability, CellTiter-Glo ATP luminescence, 90 h; inhibition, % at 24.9 µM; hit rate 56% among 5,600; AID 651744;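 active means mean loss of cell viability signal at or above a set limit, and enough replicates individually reaching it; inconclusive means meets only the mean limit or only the replicate share; inactive means meets neither condition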;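 further: 0% = median of neutral control wells and 100% = median of positive control wells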
Starred values were filed as active, the others as inactive. Compounds with a hit are over-represented: about 6.7% of the library has one in this group of screens.

For O=C(NC[C@@H]1CC[C@H]2[C@H](CN2C(=O)C2CCOCC2)O1)c1cccnc1 the results were C diff growth 6 and Pf Dd2 growth 18.
Screening C[C@@H]1CN([C@H](C)CO)C(=O)Cc2cc(NC(=O)Nc3ccc(C(F)(F)F)cc3)ccc2O[C@@H]1CN(C)C(=O)Nc1cccc2ccccc12 returned C diff growth 2, T cruzi growth-1 8 and Pf Dd2 growth -69.
`C[C@@H]1CCCCO[C@@H](CN(C)C(=O)CCC(F)(F)F)[C@H](C)CN([C@H](C)CO)C(=O)c2cc(NC(=O)c3ccncc3)ccc2O1` gave C diff growth -2 and Pf Dd2 growth 22.
Screening Cc1ccc(S(=O)(=O)Nc2ccc3c(c2)CC(=O)N([C@@H](C)CO)C[C@@H](C)[C@H](CN(C)Cc2ccc4c(c2)OCO4)O3)cc1 returned C diff growth -19, T cruzi growth-1 99*, Pf Dd2 growth -13, T cruzi growth-2 103*, T cruzi growth-3 inconclusive, NIH3T3 tox 9 and NIH3T3 tox 2 inconclusive.
`CC1C=NC(S(=O)(=O)N2CC[C@@H]3[C@H]2c2cc(-c4ccccc4)ccc2N(C)[C@H]3CO)=N1` (stereo partly drawn) gave C diff growth 0, T cruzi growth-1 inconclusive, Pf Dd2 growth 11, T cruzi growth-2 101*, T cruzi growth-3 84, NIH3T3 tox -2 and NIH3T3 tox 2 -11.
Screening CO[C@H]1CN(C)C(=O)c2ccc(NC(=O)c3ccc(F)cc3)cc2OC[C@H](C)N(C(=O)c2ccc(F)cc2)C[C@@H]1C returned T cruzi growth-1 20 and Pf Dd2 growth -28.
For CC(=O)N[C@H]1C=C[C@@H](CC(=O)NCc2ccc(Cl)cc2)O[C@H]1CO the results were C diff growth -3, T cruzi growth-1 25 and Pf Dd2 growth 2.
`O=C(Nc1ccc(F)cc1)N1C[C@H]2[C@@H](c3ccccc31)[C@H](CO)N2C(=O)Cc1ccncc1` gave C diff growth 4, T cruzi growth-1 42 and Pf Dd2 growth -6.
`CCCN(C)C[C@@H]1Oc2cc(C#Cc3ccc(F)cc3)ccc2S(=O)(=O)N([C@H](C)CO)C[C@@H]1C` gave C diff growth 11, T cruzi growth-1 14 and Pf Dd2 growth -24.
Screening COc1ccccc1S(=O)(=O)N[C@@H]1CC[C@H](CCNC(=O)C2CCC2)O[C@@H]1CO returned C diff growth 2 and Pf Dd2 growth -6.
COc1ccc(S(=O)(=O)N(C)C[C@@H]2OCCCC[C@H](C)Oc3ccc(NC(=O)Nc4ccc(F)cc4)cc3C(=O)N([C@@H](C)CO)C[C@H]2C)cc1 was read as C diff growth 4, T cruzi growth-1 64 and Pf Dd2 growth -67.
Screening CC(C)CC#Cc1ccc2c(c1)O[C@@H](CN(C)Cc1cncnc1)[C@@H](C)CN([C@@H](C)CO)S2(=O)=O returned C diff growth 1, T cruzi growth-1 70 and Pf Dd2 growth -18.
Screening CC(C)C#Cc1ccc2c(c1)O[C@@H](CN(C)CC1CCOCC1)[C@@H](C)CN([C@@H](C)CO)S2(=O)=O returned C diff growth 1, T cruzi growth-1 51 and Pf Dd2 growth -54.
`C[C@@H]1CN([C@@H](C)CO)C(=O)c2cc(NS(=O)(=O)c3ccc(F)cc3)ccc2O[C@@H]1CN(C)Cc1ccc(Cl)c(Cl)c1` gave C diff growth 38, T cruzi growth-1 101*, Pf Dd2 growth 5, T cruzi growth-2 99*, T cruzi growth-3 35, NIH3T3 tox inconclusive and NIH3T3 tox 2 107*.
COc1ccc(NC(=O)Nc2ccc3c(c2)C(=O)N([C@H](C)CO)C[C@H](C)[C@H](CN(C)C(=O)Nc2ccc4c(c2)OCO4)OCCCC[C@H](C)O3)cc1 was read as C diff growth 5, T cruzi growth-1 inconclusive, Pf Dd2 growth -5, T cruzi growth-2 111*, T cruzi growth-3 66, NIH3T3 tox -5 and NIH3T3 tox 2 -12.
`C[C@H]1CN([C@@H](C)CO)S(=O)(=O)c2ccc(-c3cncnc3)cc2O[C@@H]1CN(C)Cc1ccccc1` gave C diff growth 1, T cruzi growth-1 106*, Pf Dd2 growth -11, T cruzi growth-2 inconclusive, T cruzi growth-3 100*, NIH3T3 tox 18 and NIH3T3 tox 2 31*.
Screening C[C@H](CO)N1C[C@H](C)[C@H](CN(C)C(=O)NC2CCCC2)Oc2cc(C#Cc3ccc(F)cc3)ccc2S1(=O)=O returned C diff growth -9, T cruzi growth-1 104*, Pf Dd2 growth -47, T cruzi growth-2 95*, T cruzi growth-3 116*, NIH3T3 tox -5 and NIH3T3 tox 2 61*.
`C[C@@H]1CN([C@@H](C)CO)C(=O)c2cccc(NC(=O)C3CCOCC3)c2O[C@H]1CN(C)Cc1ccncc1` gave C diff growth 5, T cruzi growth-1 63 and Pf Dd2 growth 4.
C[C@H]1CN([C@@H](C)CO)S(=O)(=O)c2ccc(C#CC3(O)CCCC3)cc2O[C@H]1CN(C)C(=O)c1ccccc1 was read as C diff growth -2, T cruzi growth-1 12 and Pf Dd2 growth -46.
For CCCN(C)C[C@H]1OCCCC[C@@H](C)Oc2ccc(NS(=O)(=O)c3ccc(Cl)cc3)cc2C(=O)N([C@H](C)CO)C[C@@H]1C the results were C diff growth -3, T cruzi growth-1 85 and Pf Dd2 growth -14.
For C[C@H]1CN([C@@H](C)CO)S(=O)(=O)c2ccc(Br)cc2O[C@@H]1CN(C)C(=O)C1CCCCC1 the results were C diff growth 12, T cruzi growth-1 103*, Pf Dd2 growth -51, T cruzi growth-2 32, T cruzi growth-3 -14, NIH3T3 tox -12 and NIH3T3 tox 2 42*.
`COc1ccc(NC(=O)Nc2ccc3c(c2)C(=O)N([C@@H](C)CO)C[C@@H](C)[C@@H](CN(C)C)OCCCC[C@H](C)O3)cc1` gave C diff growth -2, T cruzi growth-1 27 and Pf Dd2 growth -17.
For Cc1ccc(S(=O)(=O)N(C)C[C@H]2Oc3cc(C#CC4CCCC4)ccc3S(=O)(=O)N([C@@H](C)CO)C[C@H]2C)cc1 the results were C diff growth 8, T cruzi growth-1 123*, Pf Dd2 growth -59, T cruzi growth-2 94, T cruzi growth-3 111*, NIH3T3 tox 22 and NIH3T3 tox 2 46*.
`COc1cccc(S(=O)(=O)N(C)C[C@@H]2Oc3ncc(-c4cc5ccccc5o4)cc3C(=O)N([C@H](C)CO)C[C@@H]2C)c1` gave C diff growth 2, T cruzi growth-1 109*, Pf Dd2 growth -67, T cruzi growth-2 104*, T cruzi growth-3 73, NIH3T3 tox 39* and NIH3T3 tox 2 16.

Assay outcomes deposited in PubChem BioAssay by Broad Institute.
